This note sets out measurements from PubChem BioAssay (EPA / NIEHS).

SMILES strings stand for the structures. Inconclusive results are not listed. Calls of active or inactive are those of the source. The calls were made as follows: active = hit-call score of the fitted dose curve at least 0.9, where 1 is the maximum; inconclusive = response in the unintended direction; inactive = score below 0.9.

Sequence of human Phosphodiesterase 10 (PDE10), PDE10A (gene 10846) (Q9Y233 whole entry, looked up): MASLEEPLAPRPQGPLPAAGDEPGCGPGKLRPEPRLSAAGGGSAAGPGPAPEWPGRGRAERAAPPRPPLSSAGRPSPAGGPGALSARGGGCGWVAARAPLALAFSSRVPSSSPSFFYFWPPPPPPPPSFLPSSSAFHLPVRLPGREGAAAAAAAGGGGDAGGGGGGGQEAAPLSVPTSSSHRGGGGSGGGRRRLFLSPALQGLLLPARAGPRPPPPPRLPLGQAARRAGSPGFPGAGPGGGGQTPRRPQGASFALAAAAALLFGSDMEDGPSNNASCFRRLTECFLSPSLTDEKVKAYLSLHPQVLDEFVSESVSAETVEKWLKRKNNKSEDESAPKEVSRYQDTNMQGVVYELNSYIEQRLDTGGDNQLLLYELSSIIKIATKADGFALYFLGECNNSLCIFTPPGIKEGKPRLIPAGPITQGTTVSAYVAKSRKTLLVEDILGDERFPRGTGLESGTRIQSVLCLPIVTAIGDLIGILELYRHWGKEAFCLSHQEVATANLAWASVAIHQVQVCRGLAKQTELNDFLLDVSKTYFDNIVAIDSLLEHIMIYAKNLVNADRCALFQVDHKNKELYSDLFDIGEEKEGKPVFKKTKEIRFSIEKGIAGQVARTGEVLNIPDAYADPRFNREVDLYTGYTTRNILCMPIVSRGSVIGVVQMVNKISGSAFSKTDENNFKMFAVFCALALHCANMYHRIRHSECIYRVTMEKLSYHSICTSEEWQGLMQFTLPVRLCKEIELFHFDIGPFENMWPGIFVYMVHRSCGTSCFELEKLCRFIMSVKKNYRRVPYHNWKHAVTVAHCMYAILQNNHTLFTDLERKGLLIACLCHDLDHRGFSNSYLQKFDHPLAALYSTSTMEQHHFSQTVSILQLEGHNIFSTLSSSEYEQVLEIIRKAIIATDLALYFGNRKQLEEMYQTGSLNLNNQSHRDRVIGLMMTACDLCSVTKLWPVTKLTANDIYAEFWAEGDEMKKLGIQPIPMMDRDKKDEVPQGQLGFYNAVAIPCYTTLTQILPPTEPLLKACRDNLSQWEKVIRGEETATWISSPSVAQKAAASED

One assay deals with human Matrix Metalloproteinase-9 (MMP9), MMP9 (gene 4318) (UniProt P14780). The assay can be described thus: NVS_ENZ_hMMP9: NovaScreen (NVS) Enzymatic Assay for human Matrix Metalloproteinase-9 (MMP9) (AID 2283190).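 Also: cell-free recombinant MMP9 protease activity read by fluorescent substrate signal; active means inhibition seen as loss of fluorescence signal versus DMSO.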 The gist of the method: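 Screening concentration 25 uM, duplicate wells, then dose series for confirmation. Cell-free enzymatic reaction measured by fluorescence intensity 1 h post-dosing; decreased signal versus DMSO taken as activity.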
Sequence of human Matrix Metalloproteinase-9 (MMP9), MMP9 (gene 4318) (P14780 whole entry, looked up): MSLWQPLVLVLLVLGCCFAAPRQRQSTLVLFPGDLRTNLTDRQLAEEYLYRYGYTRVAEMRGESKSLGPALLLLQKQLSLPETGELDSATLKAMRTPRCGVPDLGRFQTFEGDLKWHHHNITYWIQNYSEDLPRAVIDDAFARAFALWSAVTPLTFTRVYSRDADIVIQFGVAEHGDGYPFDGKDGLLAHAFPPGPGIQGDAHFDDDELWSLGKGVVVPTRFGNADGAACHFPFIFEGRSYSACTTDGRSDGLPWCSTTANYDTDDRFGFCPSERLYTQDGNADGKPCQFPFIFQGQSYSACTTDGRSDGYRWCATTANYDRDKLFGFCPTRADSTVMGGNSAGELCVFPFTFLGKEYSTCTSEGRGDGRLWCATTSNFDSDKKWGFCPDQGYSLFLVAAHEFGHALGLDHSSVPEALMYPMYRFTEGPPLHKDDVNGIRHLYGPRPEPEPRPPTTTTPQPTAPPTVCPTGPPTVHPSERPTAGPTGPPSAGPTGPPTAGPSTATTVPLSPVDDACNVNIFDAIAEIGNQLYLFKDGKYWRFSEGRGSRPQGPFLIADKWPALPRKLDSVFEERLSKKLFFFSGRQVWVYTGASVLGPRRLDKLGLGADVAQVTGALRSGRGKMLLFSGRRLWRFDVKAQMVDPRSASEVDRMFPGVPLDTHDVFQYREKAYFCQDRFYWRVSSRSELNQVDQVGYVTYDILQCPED
By AC50 is commonly meant the concentration at which the activity in the assay is half-maximal. With `BrCCCCBr`, the AC50 is 15.3 µM (active).
On to `CCOC(=O)CCN(SN(C)C(=O)Oc1cccc2c1OC(C)(C)C2)C(C)C`, for which the AC50 is 3.66 µM (active).
On to `O=c1oc2ccccc2c(O)c1C(CC(O)c1ccc(-c2ccc(Br)cc2)cc1)c1ccccc1` (centres undefined), for which the half-maximal activity concentration (AC50) was 0.436 µM (active).

Another assay has as its target human Phosphodiesterase 10 (PDE10), PDE10A (gene 10846) (UniProt Q9Y233). The experiment in a line: NVS_ENZ_hPDE10: NovaScreen (NVS) Enzymatic Assay for human Phosphodiesterase 10 (PDE10) (AID 2283195). The gist of the method:
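Recombinant human PDE10 with fluorescent substrate, 1 h, product separated by electrophoretic mobility shift. Loss of enzyme activity fitted against DMSO; initial screen 25 uM in duplicate, actives run to 50 uM maximum.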
In the case of `Nc1ccc(N)cc1`, the concentration at half-maximal activity (AC50) was 2.5 µM (active).
Take `Oc1ccc(Cc2ccc(O)cc2)cc1`: the compound was called inactive.
As for `CCCCOP(=O)(CCCC)OCCCC`, the outcome was inactive.
For the compound `BrCCCCBr`, the AC50 is 4.81 µM (active).
On to `O=[N+]([O-])c1ccc(Nc2ccccc2)cc1`, for which the compound was called inactive.
As to `CN(CCCC(O)c1cccnc1)N=O` (centres undefined), the AC50 is 35.5 µM (active).
Consider `c1ccc2sc(SNC3CCCCC3)nc2c1`, for which the result was inactive.
Consider `O=c1oc2ccccc2c(O)c1C(CC(O)c1ccc(-c2ccc(Br)cc2)cc1)c1ccccc1` (centres undefined), for which the compound was called inactive.
For the compound `CCOP(=O)(OCC)SCCSCC`, the compound was called inactive.
In the case of `N#Cc1ccccc1Cl`, the outcome was inactive.
For the compound `CC(C)(C)c1ccc(CCOc2ncnc3ccccc23)cc1`, the result was inactive.
Regarding `CC1CC(=O)O1` (centres undefined), the compound was called inactive.
`CC(C)[N+](=O)[O-]`: the call was inactive.

For the next assay, the target named is human Phosphoinositide 3-kinase alpha (PI3Ka), PIK3CA (gene 5290) (UniProt P42336). The experiment in a line: NVS_ENZ_hPI3Ka: NovaScreen (NVS) Enzymatic Assay for human Phosphoinositide 3-kinase alpha (PI3Ka) (AID 2283196). The gist of the method: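 Duplicate single-point screen (25 uM), then singleton dose-response (max 50 uM) for compounds meeting the threshold. Cell-free kinase reaction, 1 h; fluorescent mobility-shift readout.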
Sequence of human Phosphoinositide 3-kinase alpha (PI3Ka), PIK3CA (gene 5290) (P42336 whole entry, looked up): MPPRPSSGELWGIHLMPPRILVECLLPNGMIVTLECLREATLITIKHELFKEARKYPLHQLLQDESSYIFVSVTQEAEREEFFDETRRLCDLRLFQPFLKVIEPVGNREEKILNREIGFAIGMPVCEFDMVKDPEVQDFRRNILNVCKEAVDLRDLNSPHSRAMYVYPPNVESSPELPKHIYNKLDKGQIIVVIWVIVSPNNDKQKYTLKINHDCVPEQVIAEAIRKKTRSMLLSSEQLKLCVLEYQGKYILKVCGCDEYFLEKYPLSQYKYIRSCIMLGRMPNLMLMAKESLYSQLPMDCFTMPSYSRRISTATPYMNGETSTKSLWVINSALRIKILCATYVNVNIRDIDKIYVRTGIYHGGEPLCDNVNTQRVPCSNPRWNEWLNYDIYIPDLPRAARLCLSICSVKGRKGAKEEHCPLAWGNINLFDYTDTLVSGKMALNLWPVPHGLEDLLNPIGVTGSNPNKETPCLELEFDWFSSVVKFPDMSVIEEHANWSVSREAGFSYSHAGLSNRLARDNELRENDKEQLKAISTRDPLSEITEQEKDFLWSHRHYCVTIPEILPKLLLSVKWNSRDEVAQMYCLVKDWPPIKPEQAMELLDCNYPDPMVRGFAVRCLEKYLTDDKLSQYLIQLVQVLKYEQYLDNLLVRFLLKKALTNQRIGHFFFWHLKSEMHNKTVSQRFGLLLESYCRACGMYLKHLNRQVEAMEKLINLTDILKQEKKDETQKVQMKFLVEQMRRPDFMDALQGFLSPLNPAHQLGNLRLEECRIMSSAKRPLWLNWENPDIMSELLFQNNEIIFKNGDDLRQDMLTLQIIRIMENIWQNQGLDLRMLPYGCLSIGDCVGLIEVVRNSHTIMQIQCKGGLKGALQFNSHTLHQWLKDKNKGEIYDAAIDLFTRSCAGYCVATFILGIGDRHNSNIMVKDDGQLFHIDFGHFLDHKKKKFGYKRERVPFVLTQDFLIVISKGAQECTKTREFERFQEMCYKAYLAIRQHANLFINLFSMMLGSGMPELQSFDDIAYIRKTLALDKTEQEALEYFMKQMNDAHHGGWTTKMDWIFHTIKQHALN
`Nc1c(Oc2ccccc2)cc(O)c2c1C(=O)c1ccccc1C2=O`: the AC50 was 3.26 µM (active).
Consider `Oc1ccc(Cc2ccc(O)cc2)cc1`, for which the outcome was inactive.
Take `CCOC(=O)CCN(SN(C)C(=O)Oc1cccc2c1OC(C)(C)C2)C(C)C`: the call was inactive.
Consider `O=[N+]([O-])c1ccc(Nc2ccccc2)cc1`, for which the outcome was inactive.
On the same count and under the same terms, to `CCC(C)(C#N)N=NC(C)(C#N)CC` (centres undefined) belongs “inactive”.
Take `Nc1nc(N)nc(Cl)n1`: the outcome was inactive.
The same measure, in the same setting: to `O=C(O)C1(c2ccc3c(c2)OC[C@H](Cc2ccc(-c4ccccc4)cc2)[C@H]3O)CCCC1` belongs “inactive”.
In the case of `Cc1cc(C(C)(C)c2ccc(O)c(C)c2)ccc1O`, the AC50 was 5.25 µM (active).
Regarding `C=CC(=O)NC(C)(C)CC(C)=O`, the outcome was inactive.
Consider `C=CCCl`, for which the call was inactive.
On to `O=c1oc2ccccc2c(O)c1C(CC(O)c1ccc(-c2ccc(Br)cc2)cc1)c1ccccc1` (centres undefined), for which the half-maximal activity concentration (AC50) was 5.19 µM (active).
In the case of `CC(C)[N+](=O)[O-]`, the call was inactive.
As to `CC[N+](CC)(CC)CC`, the outcome was inactive.
